High-throughput results from PubChem BioAssay.
ELG1 DNA repair: qHTS screen for small molecules that inhibit ELG1-dependent DNA repair in human embryonic kidney (HEK293T) cells expressing luciferase-tagged ELG1; 330,000 tested, 2.3% active; HEK293T ELG1-luciferase reporter, luminescence, 16 h; DNA damage induced by 5-fluorouridine; Potency, µM (highest dose often 46.1 µM), without a hit: at the top dose activity change, negative = inhibition, actives largely listed as inhibitors; AID 504467, 2011; further: on the % scale 0 is the no-effect control and ±100 the full control effect; nearly all actives have a fitted effect of over 55% in size
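Cells (2,000 per well) received 5-fluorouridine plus test compound or DMSO and were incubated 16 hr at 37 °C, 5% CO2. Luciferase activity was read by luminescence 30 min after ONE-Glo addition; signal suppression marked inhibition of damage-induced ELG1 function.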
FLuc counter: qHTS profiling assay for firefly luciferase inhibitor/activator using purifed enzyme and Km concentrations of substrates (counterscreen for miR-21 project); Luciferin 4-monooxygenase (Photinus pyralis), P08659; purified FLuc, Km substrates, luminescence inhibition; Potency, µM (series often up to 57.5 µM), inactives show top-dose activity change, negative = inhibition, actives largely listed as inhibitors; 360,000 tested, 6.9% active; AID 588342, 2011;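 further: plate controls were vehicle for no effect and reference inhibitor for full effect; nearly all actives have a fitted effect of over 55% in size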
Target sequence (P08659 whole entry, looked up): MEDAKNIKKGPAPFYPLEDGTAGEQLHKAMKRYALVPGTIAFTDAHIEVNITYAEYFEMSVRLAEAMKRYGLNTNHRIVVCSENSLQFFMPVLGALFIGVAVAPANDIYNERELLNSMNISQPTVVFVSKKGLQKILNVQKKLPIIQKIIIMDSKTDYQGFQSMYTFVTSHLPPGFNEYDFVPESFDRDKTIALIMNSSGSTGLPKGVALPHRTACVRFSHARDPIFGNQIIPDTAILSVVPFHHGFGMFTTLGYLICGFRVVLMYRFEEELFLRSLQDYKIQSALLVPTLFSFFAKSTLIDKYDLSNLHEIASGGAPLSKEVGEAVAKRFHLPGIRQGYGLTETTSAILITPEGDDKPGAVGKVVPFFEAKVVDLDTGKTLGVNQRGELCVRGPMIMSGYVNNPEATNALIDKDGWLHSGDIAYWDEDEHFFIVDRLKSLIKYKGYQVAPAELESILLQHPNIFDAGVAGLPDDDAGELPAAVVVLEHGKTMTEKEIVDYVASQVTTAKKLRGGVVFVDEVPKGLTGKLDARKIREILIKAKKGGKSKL
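Purified P. pyralis luciferase (10nM final) with 10uM D-luciferin and 10uM ATP (Km levels) in 50mM Tris acetate pH 7.5, 10mM Mg acetate, 0.01% Tween-20, 0.05% BSA; qHTS 6-point titration, ~60 µM downward; luminescence read.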
NPC1 prom act: qHTS Assay for NPC1 Promoter Activators; Huh7 NPC1 promoter luciferase reporter, 24 h; Potency, µM (titrated, usually from 9.22 µM), for inactives: at the highest dose activation, usual class: activators; 320,000 tested, 2.4% active; AID 485313, 2010; further: % of control where 0% means no effect; nearly all actives have a fitted effect of over 60% in size
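Huh7 reporter cells (NPC1 promoter driving luciferase) are dosed with compound for 24 h at 37 °C, 5% CO2; luciferase detection reagent is then added and luminescence measured after 10 min at ambient temperature.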
SMN2 splice up: qHTS Assay for Enhancers of SMN2 Splice Variant Expression. HEK293 SMN2-luciferase splicing reporter, luminescence, 30-36 h. Potency, µM (top dose mostly 46.1 µM), without a hit: top-dose activity change, positive = activation, hits mostly activators. 210,000 tested, 2.8% active; further: % of control where 0% means no effect; nearly all actives have a fitted effect of over 55% in size
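HEK293 cells carry an SMN2 […]–luciferase reporter in which exon 7 inclusion puts luciferase in frame. Cells were plated 10-12 h before compound addition, then incubated 30-36 h at 37C. ONE-Glo luminescence was read; sodium butyrate at 4.5 mM final served as control.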
Rab9 prom act: qHTS Assay for Rab9 Promoter Activators; Huh7 Rab9 promoter-luciferase reporter, luminescence, 24 h; AID 485297, 2010; Potency, µM (highest dose often 9.22 µM), for the others: top-dose activation, negative = inhibition, hits mostly activators; 320,000 tested, 2.8% active; further: % of control where 0% means no effect; nearly all actives have a fitted effect of over 60% in size
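Steps: seed 1500 Huh7 Rab9-luc cells per well, rest 2 h at 37 °C; add compound in DMSO; incubate 24 h; add luciferase reagent, 10 min ambient; read luminescence.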
ELG1 genotox: qHTS screen for small molecules that induce genotoxicity in human embryonic kidney (HEK293T) cells expressing luciferase-tagged ELG1; HEK293T ELG1-luciferase reporter, luminescence, 16 h; Potency, µM (highest dose often 46 µM), without a hit: at the highest dose activity change, positive = activation, most hits filed as activators; 330,000 tested, 1.3% active; AID 504466, 2011; further: % of control where 0% means no effect; nearly all actives have a fitted effect of over 60% in size
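ELG1-luciferase HEK293T cells, 2,000/well; compound pinned in; 16 hr, 37 °C, 5% CO2; ONE-Glo, 30 min RT; luminescence on CCD imager.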
An asterisk follows results filed as active; ? = inconclusive; nt = no result given; [ ] = remark or other dose. This is a sample that favours compounds with a hit; in the whole collection about 9.2% have one here. The call rests on the fitted dose curve; in most records, active means well fitted curve in the direction sought with a large enough effect; inconclusive means small, poorly fitted or top-dose-only effect, or another doubt; inactive means no such curve, though single readings can be large; an effect the other way counts as inactive or inconclusive. Potency means the concentration at half of the fitted maximal effect.

SMILES	ELG1 DNA repair	FLuc counter	NPC1 prom act	SMN2 splice up	Rab9 prom act	ELG1 genotox
Cc1nc(-c2ccccc2)sc1C(=O)CSc1ccc(Br)cc1	3.2%	-1.7%	-0.8%	2.1%	0.7%	0.9%
CCOC(=O)c1sc2nc(C)nc(SCC(=O)N(CC)C3CCS(=O)(=O)C3)c2c1C (stereo not drawn)	16.4µM*	?	-5.9%	-59.8%	-7.6%	-2.9%
Cc1cccc(N/N=C/c2ccc(C)s2)c1	?	12µM*	?	nt	?	?
C=CCNC(=O)/C=C/c1cccs1	?	-1.0%	4.0%	13.0%	-1.8%	3.5%
CCN1CCN(C(=S)Nc2sc(C)c(-c3ccccc3)c2C(=O)OC)CC1	16.4µM*	-2.6%	-3.2%	nt	-5.8%	-6.9%
Cc1ccc(-c2cc(C(=O)N3CCN(c4ccc(F)cc4)CC3)c3ccccc3n2)o1	0.0%	3.38µM*	2.3%	14.0%	15.9%	-6.6%
Cn1c(N)c(S(=O)(=O)N2CCCC2)c(=O)n(C)c1=O	5.3%	3.6%	0.3%	nt	5.8%	5.2%
C=CCn1c(SCCOc2ccccc2)nnc1C(C)NC(=O)c1ccccc1 (stereo not drawn)	-5.2%	-0.9%	0.4%	-1.0%	-0.9%	0.1%
COc1cc(/C=C2\SC(=Nc3ccc(F)cc3)N(c3ccc(F)cc3)C2=O)ccc1OCC(=O)O	-3.6%	?	-3.0%	-12.4%	-7.6%	-4.2%
COc1cc(/C=N/NC(=O)c2cc(-c3ccccc3OC(C)C)nc3ccccc23)ccc1O	?	-3.4%	-1.1%	?	-0.2%	-6.8%
C[C@H](NC(=O)c1ccco1)C(=O)NCc1cccs1	9.3%	-1.2%	-0.6%	nt	-3.0%	0.2%
COc1ccc(-n2ccc(-c3nn(-c4cccc(C(F)(F)F)c4)ccc3=O)n2)cc1	8.2µM*	-2.2%	-8.2%	-18.3%	-1.1%	-1.0%
O=C1C(Cl)=C(Nc2ccc(S(=O)(=O)Nc3ccccn3)cc2)C(=O)c2ccccc21	nt	nt	nt	-21.6%[9.22 µM]	nt	nt
O=C(O)[C@@H](c1ccccc1)[C@@H](C(=O)O)c1ccccc1	nt	nt	nt	-7.5%[9.22 µM]	nt	nt
NC(=O)c1cc[n+](Cc2ccccc2Cl)cc1	?	0.4%	6.8%	nt	3.8%	-2.0%
O=C(NC1CCCCCCC1)c1ccccc1O	?	15.1µM*	3.98µM*	5.2%	3.55µM*	16.0%
CC(OC(=O)Cc1c(F)cccc1Cl)C(=O)NC1CCCCC1C (stereo not drawn)	24.3%	-0.8%	-0.5%	nt	1.6%	-1.0%
COc1cc(-c2nnc(SCC(=O)N(C)C3CCS(=O)(=O)C3)o2)cc(OC)c1OC (stereo not drawn)	-1.6%	-1.8%	0.0%	?	12.0%	13.5%
Cc1ccccc1OCc1ccc(-c2nc(C#N)c(NCCCN(C)C)o2)o1	nt	1.5%	nt	nt	nt	nt
O=C(N/N=C\c1ccccc1OCc1ccccc1)c1ccco1	16.9%	21.3µM*	-0.5%	8.7%	-0.2%	-1.3%
COc1ccc(C(=O)NCCn2ccc3ccccc32)cc1	?	10.7µM*	?	12.6µM*	1.41µM*	?
Cc1cc(C(=O)CN2C(=O)NC3(CCCc4sccc43)C2=O)c(C)n1-c1ccccc1 (stereo not drawn)	?	16.9µM*	8.9%	9.8%	12.4%	-0.9%
COc1ccccc1-c1cc(C(=O)NCc2ccco2)no1	?	15.1µM*	13.6%	0.5%	0.3%	8.7%
O=C(CSc1ncc(S(=O)(=O)c2ccc(Br)cc2)c(=O)[nH]1)NCc1ccccc1Cl	nt	9.53µM*	nt	-2.9%	nt	nt
S=C(N/N=C/c1ccc2ncccc2c1)Nc1ccccc1	?	4.78µM*	?	?	?	?
SMILES	ELG1 DNA repair	FLuc counter	NPC1 prom act	SMN2 splice up	Rab9 prom act	ELG1 genotox
O=C(CSc1nc2ccccc2o1)N/N=C/c1ccc(C(=O)O)cc1	-0.4%	-17.0%	2.2%	nt	-8.6%	-0.4%
CCCOC(=O)c1ccc(NC(=O)C2CCCO2)cc1 (stereo not drawn)	?	?	?	?	3.98µM*	?
Cc1ccc(-c2cc3ccccc3nc2N)cc1	?	3.01µM*	5.01µM*	nt	?	?
CC(=O)c1cc2c(cc1NC(=O)c1ccc(Cl)cc1)OCCO2	?	-3.8%	-1.3%	nt	-2.4%	17.9%
CCc1cc2c(cc3c(=O)n(CCCC(=O)NCc4cccc(Cl)c4)ncn32)s1	nt	-13.6%	nt	4.8%	nt	nt
O=C(Nc1ccccc1)Nc1ccc(F)c([N+](=O)[O-])c1	-10.9%	16.9µM*	-2.5%	-46.9%	-4.5%	-5.6%
CCOC(=O)c1cnn2c(C)cc(-c3ccccc3)nc12	?	19µM*	?	31.6µM*	3.55µM*	9.2µM*
COc1ccccc1/C=C/C=N/NC(=O)c1ccncc1	3.9%	?	0.4%	9.4%	-0.2%	1.1%
CC(=O)Nc1nonc1-c1nnc(SCc2ccc(F)cc2Cl)n1C	nt	1.9%	nt	nt	nt	nt
COc1ccc(OCC(=O)N/N=C(\C)c2cc3ccccc3o2)cc1	?	1.51µM*	17.4%	26.8%	14.9%	16.0%
Oc1ccc2ccccc2c1N=Nc1ccccc1F	10.3%	16.9µM*	?	nt	1.6%	1.2%
CCN(CC)C(=O)CCCOc1ccc(Cl)cc1Cl	?	?	3.16µM*	-0.7%	?	8.1%
CCN(C[C@H]1N[C@@](Cc2ccccc2)(C(=O)OC)[C@H]2C(=O)N(Cc3ccccc3)C(=O)[C@@H]12)C(=O)COc1ccccc1	4.5%	nt	nt	nt	nt	5.8%
CCC(=O)Nc1ccc(-c2ccc(N3CCC(C)CC3)nn2)cc1	?	9.53µM*	2.82µM*	nt	1.41µM*	?
CN(C)S(=O)(=O)c1cccc(C(=O)NCCc2ccccc2)c1	?	7.57µM*	0.794µM*	11.2µM*	1.41µM*	11.6%
Nc1nc(COC(=O)C2CCN(C(=O)c3ccc(Cl)cc3)CC2)nc(Nc2ccccc2)n1	-9.0%	?	-0.6%	nt	1.0%	-1.2%
O=C(Nc1cccc(S(=O)(=O)N2CCOCC2)c1)C1CC1	9.1%	nt	nt	nt	nt	0.3%
COc1cccc(NC(=O)c2sc(-n3nc(C)c(Cc4ccccc4Cl)c3C)nc2C)c1	nt	-1.5%	nt	nt	nt	nt
COc1ccc(Nc2cc(Cl)nc(N)n2)cc1	?	-18.7%	14.3%	?	27.7%	?
Cc1ccc(Nc2nc(CSc3nnc(-c4ccncc4)n3C)cs2)cc1	?	0.601µM*	3.16µM*	nt	1.26µM*	?
